Measurements: PubChem BioAssay (NCI)
The panel holds about 83,000 compounds, 20% with a hit somewhere; the sample as a whole holds those more often.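 The test compound was applied at a single concentration to cells in 96-well plates for 48 hours, and percent growth was recorded.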 Values without a mark were called inactive. Calls of active or inactive are those of the source. How the source made its calls: active means growth percent below 10; inactive means the rest.

Assays:
Test in all cases: NCI-60 one-dose screen, 48 h (100 = growth as untreated, 0 = no growth, -100 = all killed)
Conditions in all cases: 10 µM unless noted
[1] = system: SK-MEL-2 melanoma
[2] = system: EKVX NSCLC
[3] = system: SN12C renal
[4] = system: UO-31 renal
[5] = system: TK-10 renal
[6] = system: ACHN renal
[7] = system: A498 renal
[8] = system: CCRF-CEM leukemia
[9] = system: MOLT-4 leukemia
[10] = system: SR leukemia

Compound	growth [1]	growth [2]	growth [3]	growth [4]	growth [5]	growth [6]	growth [7]	growth [8]	growth [9]	growth [10]
Cc1nc2sc(C(=O)Nc3ccccc3)c(N)c2cc1C(C)O (stereo not given)	39.3%	76.1%	43.2%	61.6%	65.9%	54.2%	36.3%	16.6%	25.7%	11.7%
COc1cc(C(=O)Nc2cc(O)c(C/C=C(\C)CCC=C(C)C)c(O)c2)cc2c1O[C@]1(C)CC[C@@H](O)C(C)(C)[C@H]1C2	5.69% (active)	31.7%	26.5%	-31.9% (active)	40.9%	18.5%	-25.7% (active)	7.08% (active)	-2.24% (active)	1.41% (active)
CC(C)(C)CC(C)(C)Cc1ccc(OCCOCC[N+](C)(C)Cc2ccccc2)cc1	28.4%	74.7%	8.79% (active)	97.1%	49.4%	97.4%	63.8%	10%	7.43% (active)	-27.8% (active)
C#C[C@@]1(O)[C@@H](CO)O[C@@H](n2cnc3c(-c4ccccc4)ncnc32)[C@@H]1O	107%	97.7%	102%	92.5%	100%	115%	106%	102%	99.7%	101%
Cc1ccc(C2CC(c3ccc(Nc4nc(NCCO)nc(NCCO)n4)cc3)=NN2c2ccc(Cl)cc2)cc1 (stereo not given)	70.6%	65.7%	82.4%	62.3%	82.6%	52.2%	86.1%	31.8%	32.3%	26.2%
O=c1c2ccccc2oc2ccc(OCCCCCCN3CCCCCC3)cc12	76.9%	62.8%	55%	41.8%	66.3%	65.7%	70.2%	43.3%	6.07% (active)	1.08% (active)
COc1ccc2nc(-c3ccc(OC)c(OC)c3)cc(-c3nnc(SCC(=O)Nc4ccc(/C(C)=N\O)cc4)n3-c3ccccc3)c2c1	80.7%	88.8%	80.7%	54.2%	65.9%	75.5%	77.9%	40%	33.8%	54.7%
CCOC(=O)c1c(C(F)(F)F)n([O-])c2ccc(Cl)cc2[n+]1=O	-57.2% (active)	-8.8% (active)	-21.4% (active)	-44.3% (active)	-92.7% (active)	-97.8% (active)	-76.4% (active)	-45.7% (active)	-48.5% (active)	-33.6% (active)
O=C1c2ccccc2C(=O)c2c1oc1c2c(=O)[nH]c2ccc(Cl)cc21	31.8%	15.2%	-26.3% (active)	-54.9% (active)	-42.1% (active)	-14.2% (active)	80.4%	29%	18.4%	33.7%
O=C1C(=O)c2c(nc3ccc(C(F)(F)F)cn23)-c2ccccc21	-67.1% (active)	-72.5% (active)	-84.4% (active)	-97.5% (active)	-97.3% (active)	-99.1% (active)	-92.9% (active)	0.668% (active)	-33.1% (active)	-5.53% (active)
C=C1C(=O)O[C@H]2[C@H]1CC/C(COC(=O)c1c[nH]c3ccccc13)=C\CC[C@@]1(C)O[C@@H]21	-41.3% (active)	-73.3% (active)	-46.5% (active)	-97.6% (active)	-87% (active)	-77.8% (active)	-96.3% (active)	-0.836% (active)	-1.78% (active)	-9.87% (active)
O=C1c2ccccc2C(=O)c2c1oc1c2c(=O)[nH]c2ccccc21	76.9%	27.4%	70.4%	60.4%	97.5%	65.7%	104%	20.7%	5.55% (active)	43.8%
C[C@]12CC[C@@H]3c4ccc(O)cc4CC[C@H]3[C@@H]1C[C@H](O)C2	82.4%	44%	71.6%	71.4%	96.4%	99.7%	44.6%	52.7%	47.5%	25.4%
C=CCn1c(SCC(=O)Nc2ccc(C(=O)/C=C/c3ccc(Cl)cc3)cc2)nnc1-c1cc(OC)c(OC)c(OC)c1	103%	92.3%	79.7%	66.5%	102%	106%	82.5%	84.6%	70.8%	72.9%
Clc1ccc2c(NCCCNC3CCCCC3)ccnc2c1	107%	66.2%	97%	83%	111%	116%	98.9%	67.7%	6.38% (active)	46.8%
CCC[S@@](=O)c1ccc2nc(NC(=O)OC)[nH]c2c1	95.1%	90.2%	96.4%	90.9%	91.9%	102%	87.6%	86.4%	74.5%	41.6%
S=C(Nc1ccccc1)c1ccccn1	103%	93.1%	85.9%	57%	109%	93.5%	91.4%	37.5%	80%	56.1%
CC(=O)Oc1ccc(O)cc1	87.2%	103%	99.9%	91.2%	112%	97.8%	100%	64.3%	4.64% (active)	87.7%
O=C(CCCC(=O)Nc1ccc(-n2nnc3cc(Cl)c(Cl)cc32)cc1)Nc1ccc(-n2nnc3cc(Cl)c(Cl)cc32)cc1	53.8%	64.4%	40.5%	79.8%	84%	66.2%	36.5%	77.6%	91.1%	51.2%
COc1ccc(/C=C(/C(=O)N2CCN(Cc3ccccc3)CC2)c2cc(OC)c(OC)c(OC)c2)cc1O	73.6%	87.2%	91.2%	62.5%	88.5%	67.2%	54.9%	64.9%	72.1%	28%
C#Cc1ccccc1NC(=O)c1sc2nc3c(cc2c1N)CCCCC3	101%	84.8%	98.2%	85.4%	117%	101%	94.1%	93.8%	94.5%	81.2%
S=c1ssnc1-c1cc2ccccc2o1	91.2%	76.6%	98.8%	52.5%	98.4%	80.3%	103%	7.9% (active)	51.1%	41.6%
CN(C)C(CNc1oc(-c2cccc3ccccc23)nc1C#N)c1ccco1 (stereo not given)	95.9%	85.1%	103%	87.7%	109%	90.6%	107%	79.5%	70.5%	69.5%
C#C[C@@]1(O)[C@@H](CO)O[C@@H](n2cc(F)c3c(N)ncnc32)[C@@H]1O	-1.11% (active)	1.34% (active)	2.43% (active)	-15.5% (active)	3.69% (active)	-10.6% (active)	-76% (active)	13.3%	4.47% (active)	12.9%
COc1cc(NC(=O)Nc2cnc(Nc3ccc(N4CCOCC4)cc3)nc2Oc2ccc(F)cc2)cc(OC)c1	101%	108%	61.8%	93%	116%	99.9%	102%	92.9%	77.2%	66.2%
COc1ccccc1N1CCN(CCCOc2ccc(C(=O)/C=C3/C(=O)Nc4ccccc43)cc2)CC1	72.2%	53.5%	69.7%	44.5%	87.1%	74.2%	88.6%	15.6%	18.6%	19.8%
